The values that follow come from PubChem BioAssay AID720507 (National Center for Advancing Translational Sciences (NCATS), 2013).

Molecules are shown by their SMILES. About 140 (6.1%) of roughly 2,300 compounds were called active. Not shown: some 18% with an inconclusive outcome. The call rests on the fitted dose curve; in most records, active means well fitted activation curve with a large enough effect; inconclusive means small, poorly fitted or top-dose-only effect; inactive means flat fitted curve, though single readings scatter. The list is a sample of the results. Entries that show only a call come without a potency.
Potency means the concentration at half of the fitted maximal effect.

D(2) dopamine receptor (Homo sapiens), sequence (P14416 whole entry, looked up): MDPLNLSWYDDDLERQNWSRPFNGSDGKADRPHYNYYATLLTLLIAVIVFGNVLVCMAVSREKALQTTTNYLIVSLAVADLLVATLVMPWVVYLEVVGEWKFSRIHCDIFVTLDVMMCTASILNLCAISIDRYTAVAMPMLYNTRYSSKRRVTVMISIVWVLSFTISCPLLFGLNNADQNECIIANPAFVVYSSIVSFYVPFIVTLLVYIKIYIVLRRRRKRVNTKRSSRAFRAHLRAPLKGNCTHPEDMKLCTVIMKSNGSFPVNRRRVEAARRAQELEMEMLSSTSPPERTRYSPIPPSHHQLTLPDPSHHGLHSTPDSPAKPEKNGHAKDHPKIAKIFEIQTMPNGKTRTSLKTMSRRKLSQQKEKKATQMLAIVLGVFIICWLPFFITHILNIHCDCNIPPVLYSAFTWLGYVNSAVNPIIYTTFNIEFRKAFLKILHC

This assay has as its target D(2) dopamine receptor (Homo sapiens) (UniProt P14416). Kind of assay: qHTS of D3 Dopamine Receptor Agonist: D2 Dopamine Receptor B-arrestin Agonist Counterscreen. Further: nearly all actives have a fitted effect of over 70% in size. The note with it: DiscoveRx PathHunter D2 beta-arrestin, luminescence, 90 min; series mostly up to 76.9 µM. The text has this:
D3 DARs represent a very important target for the treatment of several neuropsychiatric disorders. Indeed, one of the most promising therapeutic applications for the D3 DAR is in the area of addiction and related disorders. […] These findings have been observed with a number of addictive substances including cocaine, amphetamine, nicotine, and alcohol. […] Increased D3 DAR activity can thus lead to neuroprotective and neurorestorative actions in the CNS. […] This assay is used to profile the activity of the identified D3 dopamine receptor agonist against the D2 dopamine receptor. Greater than 10% of the maximum dopamine agonist response is desired for this assay. NIH Molecular Libraries Probe Production Centers Network [MLPCN] NIH Chemical Genomics Center [NCGC] MLPCN Grant: NS064831 Assay Submitter (PI): David Sibley
DiscoveRx D2 cells were thawed from frozen stock and seeded at 2,100 cells/ 3 uL/well media (DiscoveRx Plating Reagent 2) with MultiDrop Combi dispenser (Thermo Scientific, Logan, UT) onto white tissue culture treated 1536-well Aurora plates (Brooks Automation, Chelmsford, MA) and allowed to attach overnight at 37 deg C, 5% CO2. Next, 23 nL/well of compound solutions in DMSO were added with a pintool transfer (Kalypsis, San Diego, CA). […] The rest of the plate was dispensed with buffer only, 1 uL/well as well. The cells were stimulated by compounds or dopamine control for 90 minutes at 37 deg C, 5% CO2, after which 1.5 ul/well of DiscoveRx detection reagent was added with BioRAPTR FRD dispenser. The detection reagent was prepared by mixing of Galacton Star Substrate, Emerald II solution and PathHunter buffer (supplied by the assay kit) together at 1:5:19 proportion accordingly just prior to dispensing. The plates were incubated at ambient temperature for 1 hour and then the luminescent signal was read on ViewLux plate reader (PerkinElmer, Waltham, MA).
In general terms: In qHTS, concentration-response curves come from the screen itself.
Regarding `O=C(NC1CCCCC1)c1ccc2c(=O)n(CC3CCCO3)c(=O)[nH]c2c1` (stereo not drawn), the Potency result was “inactive”.
As for `O=C(Nc1cccnc1Cl)c1cc(-c2cccc(Cl)c2)on1`, the entry is “inactive”; as for `Cc1ccc(S(=O)(=O)N2CC(O)C[C@H]2C(=O)OCC(=O)Nc2ccc(N3CCOCC3)cc2)cc1C` (stereo partly drawn), “inactive”.
Then `Cc1c(CC(=O)N2CCN(C(=O)C3COc4ccccc4O3)CC2)c(=O)oc2c(O)c(O)ccc12` (stereo not drawn), with 31.6 µM (active); and `CCCN(CC(=O)Nc1ccccc1C)C(=O)c1ccc2[nH]c3c(c2c1)CC(C)CC3` (stereo not drawn), with “inactive”; and `C/C(=N\NC(=S)NC1CCCCC1)c1ccc(C)o1`, with “inactive”.
Then `COc1ccc([C@H]2CC(=O)C=C(c3ccc(CO)cc3)C2)cc1`, with “inactive”.
Consider `COc1ccc(CC(NC(C)=O)C(=O)N2CCN(C(=O)Nc3cccc(Cl)c3)CC2)cc1OC` (stereo not drawn), for which the Potency result was “inactive”.
Then `Cc1c(CN2CC[C@@H](N3CCN(c4ccccn4)CC3)[C@H](O)C2)[nH]c2ccc(F)cc12`, with 28.2 µM (active).
As for `COC(c1ccccc1)c1nnc(CCC(=O)N2CCN(CCOc3ccccc3)CC2)o1` (stereo not drawn), the Potency entry is “inactive”.
As for `Cc1ccc(CN2CCN(c3ncccn3)CC2)c(C)c1`, the figure is 50.1 µM (active); as for `O=C(c1c(F)cccc1F)N1CCN(S(=O)(=O)c2ccc3c(c2)OCCO3)CC1`, “inactive”.
As for `O=C(CCN1CCN(c2ccccc2)CC1)NNC(=S)Nc1ccccc1`, the entry is “inactive”; as for `Cc1cc(C)n2nc(C(=O)N3CCN(Cc4ccc5c(c4)OCO5)CC3)nc2n1`, “inactive”; as for `NS(=O)(=O)c1ccc(CCNS(=O)(=O)c2cccc3cccnc23)cc1`, “inactive”.
Then `O=C(Cc1csc(Nc2nc(=S)[nH]c3ccccc23)n1)NCCCN1CCN(c2cccc(Cl)c2)CC1`, with “inactive”; and `COc1ccc(S(=O)(=O)N2CCSCC2)cc1`, with “inactive”; and `O=C(c1ccc2c(c1)OCCO2)C1CCN(S(=O)(=O)c2cccc(F)c2)CC1`, with “inactive”.
For the compound `O=C(CSC1CC(=O)N(CCc2ccccc2)C1=O)Nc1ccc(Cl)cc1` (stereo not drawn), the Potency entry is “inactive”.
Then `CCN(CCCNC(=O)c1ccc2c(c1)NC(=O)CN2C)c1cccc(C)c1`, with “inactive”; and `O=C(C1CC(=O)N(c2ccc(F)cc2)C1)N1CCN(c2ccccc2)CC1` (stereo not drawn), with “inactive”; and `O=S(=O)(c1ccc(F)cc1)N1CC=C(c2ccccc2)CC1`, with “inactive”.
As for `Nc1nonc1-n1nnc(C(=O)N/N=C/c2ccc(Cl)cc2)c1-c1ccc2c(c1)OCO2`, the entry is “inactive”; as for `COc1ccc(N2CCN(Cc3cc(=O)oc4ccc5ccccc5c34)CC2)cc1`, “inactive”; as for `O=C(CN1CCN(c2ccccn2)CC1)NC1CCCCC1`, “inactive”.
`c1ccc(-c2cnc(CN3CCN(c4ccccc4)CC3)o2)cc1`: the Potency result is “inactive”.
In the case of `COc1ccc(NC(C)=O)cc1NC(=O)CN1CCN(c2ccccn2)CC1`, the Potency result is “inactive”.
Then `Cc1n[nH]c(C)c1S(=O)(=O)N1CCCC(C(=O)NCC2COc3ccccc3O2)C1` (stereo not drawn), with “inactive”; and `O=C(COc1coc(CN2CCN(c3ccccc3)CC2)cc1=O)Nc1ccccc1F`, with “inactive”; and `O=C(c1ccco1)N1CCN(Cc2cccc(C(F)(F)F)c2)CC1`, with 31.6 µM (active).
As for `Cc1cnc(C(=O)N2CCCC(N3CCN(c4ccccc4F)CC3)C2)cn1` (stereo not drawn), the entry is “inactive”; as for `O=C1c2ccccc2S(=O)(=O)N1CC(O)Cn1c2ccccc2c2ccccc21` (stereo not drawn), “inactive”; as for `CC(C)c1ccc2c(c1)c(SC(C)(C)C)c(CC(C)(C)C(=O)O)n2Cc1ccc(Cl)cc1`, “inactive”.
As for `CC(=O)C[C@@H](O)CC(=O)[C@H]1OC(=O)CCCCCCc2ccccc21`, the entry is “inactive”; as for `COc1ccc([C@H]2CC(=O)C=C(c3ccc(OC(F)(F)F)cc3)C2)cc1OC`, “inactive”; as for `O=C(CN1CCN(S(=O)(=O)c2cc(Cl)ccc2Cl)CC1)c1ccc(O)c(O)c1`, “inactive”.
Regarding `Cc1cccc(C)c1NC(=O)CNC(=O)c1ccc2c(c1)OCCO2`, the Potency entry is “inactive”.
As for `O=C(NC(=O)c1ccccc1)Nc1ccccc1O`, the entry is “inactive”.
`CC[C@H](C)C(=O)N[C@H]1CCCN1C(=O)/C=C/c1ccccc1`: the Potency entry is “inactive”.
For the compound `O=C(Nc1cccc(-c2nc3ccccc3[nH]2)c1)c1ccc(C(=O)Nc2cccc(-c3nc4ccccc4[nH]3)c2)cc1`, the Potency result was “inactive”.
Then `O=c1oc(-c2ccccc2NS(=O)(=O)c2ccc(Cl)cc2)nc2ccccc12`, with “inactive”; and `O=C(Nc1ccc(F)cc1F)N1CCCN(CCOc2ccccc2)CC1`, with “inactive”.
As for `OCC[C@H]1C[C@H](O)[C@@H](O)[C@]2(Cc3ccccc3CO2)O1`, the entry is “inactive”; as for `Cc1ccc(O)c(-c2cc(C(=O)Nc3c(C)n(C)n(-c4ccccc4)c3=O)[nH]n2)c1`, “inactive”.
In the case of `CN1CCC(CN)(N2CCN(c3ccccc3)CC2)CC1`, the Potency entry is “inactive”.
With `O=C(CCN1CCN(C/C=C/c2ccccc2)CC1)Nc1ccccc1Cl`, the Potency result is “inactive”.
Then `CN1CCN(S(=O)(=O)c2cccc(C(=O)Nc3sccc3C#N)c2)CC1`, with “inactive”; and `CS/C(=C\C(=O)c1ccco1)Nc1ccccc1Cl`, with “inactive”.
As for `COc1cc(OC)c(-n2cc(-c3ccc(Cl)cc3)[nH]c2=O)cc1Cl`, the entry is “inactive”.
As for `O=c1cc(CCl)nc2scc(-c3ccccc3)n12`, the entry is “inactive”.
`CCOC(=O)[C@H]1[C@H]2COc3ccc(C)cc3[C@@H]2N2C(=O)CN(Cc3ccc(F)cc3)C(=O)[C@@]12C`: the Potency result is “inactive”.
Then `CC(=O)OC(C)C[N+](C)(C)C` (stereo not drawn), with “inactive”; and `CN(CCO)S(=O)(=O)c1ccc2c(c1)C(=O)c1cc(S(=O)(=O)N(C)CCO)ccc1-2`, with “inactive”.
Take `CNC(=O)NC(=O)C(C)N1CCN(C/C=C/c2ccccc2)CC1` (stereo not drawn): the Potency entry was “inactive”.
On to `NS(=O)(=O)c1ccc(CCNC(=O)NC2CCCCC2)cc1`, for which the Potency result is “inactive”.
As for `Cc1c(C(=O)Nc2cccc(-c3nnc4n3CCCCC4)c2)oc2ccccc12`, the entry is “inactive”; as for `CCC(=O)Nc1ccc(C(=O)N2CCN(C(=O)c3ccco3)CC2)cc1`, “inactive”; as for `O=C1c2cccc3cccc(c23)N1CN1CCN(c2ccccn2)CC1`, “inactive”.
Then `CCC(=O)c1ccc(OCC(=O)Nc2ccc(N3CCCCC3)cc2)cc1`, with “inactive”.
Take `Cn1c(=O)c(=O)n(C)c2cc(S(=O)(=O)NCCN3CCN(c4ccccc4F)CC3)ccc21`: the Potency entry is “inactive”.
As for `CCC(=O)Nc1ccc2c(c1)nc(CCN1CCN(c3ccccn3)CC1)n2C`, the entry is “inactive”; as for `O=C(O[C@H]1[C@H](Cc2ccccc2)NS(=O)(=O)[C@H]2C[C@@H]3C=C[C@]12O3)c1ccc([N+](=O)[O-])cc1`, “inactive”; as for `CC1(C)CC(=O)C=C(c2ccc3ncccc3c2)C1`, “inactive”.
